Screening results: PubChem BioAssay, several laboratories
WT yeast gro inh: growth inhibition of WT strain, primary screen, mitochondrial fusion inhibitor project, WT and mutant strains, chemical genetic; mitochondrial fusion phenotypic screen; inhibition, % at 10 µM; 190,000 tested, 2.1% active; AID 1362, 2008; in the data active = inhibition above about 58%; tested in S. cerevisiae
Lmaj promast: Leishmania major promastigote growth inhibition, primary screen. 200,000 tested, 9% active. Leishmania major promastigotes, resazurin fluorescence viability. inhibition, % at 10 µM; in the data active = inhibition above about 50%;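 note: promastigotes grown with compound for 44 hours at 28 °C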
INS promoter inh: inhibitors of insulin promoter-driven GFP, primary screen, imaging, TRM-6 cells (human fetal islet line), eGFP reporter, cell count; reporter expression induced with tamoxifen; inhibition, % at 2 µM; 130,000 tested, 0.9% active; AID 1273, 2008;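 active = inhibition above the mean plus 3 SD, with well images judged a real hit on visual review, cut at about 60% in these data, passing the limit was not always enough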
ROMK primary: ROMK potassium channel modulators, primary screen, cell-based, thallium flux, MLSMR library. 130,000 tested, 2% active. AID 1918, 2009. ATP-sensitive inward rectifier potassium channel 1 (Homo sapiens), P48048. Tet-inducible ROMK, thallium flux fluorescence; actives lie on both sides. B-score at 10 µM;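 active = signal ratio slope over the read window, or its plate-corrected B-score, at least 3 SD from the plate mean, either direction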;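 note: B-score of the F/F0 ratio slope over 7 to 12 s after thallium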
Target sequence (P48048 whole entry, looked up): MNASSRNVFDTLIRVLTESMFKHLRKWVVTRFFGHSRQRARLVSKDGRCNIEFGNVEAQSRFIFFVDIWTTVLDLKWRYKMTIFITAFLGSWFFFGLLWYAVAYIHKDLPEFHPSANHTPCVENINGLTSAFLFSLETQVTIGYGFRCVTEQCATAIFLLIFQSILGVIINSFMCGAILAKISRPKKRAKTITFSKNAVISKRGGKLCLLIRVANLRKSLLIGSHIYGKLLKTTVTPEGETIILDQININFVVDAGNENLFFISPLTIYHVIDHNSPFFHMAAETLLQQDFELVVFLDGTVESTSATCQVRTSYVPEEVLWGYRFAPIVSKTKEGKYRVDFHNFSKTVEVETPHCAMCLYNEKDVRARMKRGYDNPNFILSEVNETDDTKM
Cl transport mod: KCC2 cotransporter modulators, thallium flux, primary screen, cell-based, HEK293 KCC2, FluoZin-2 fluorescence, MLSMR. KCC2 cells, thallium flux FluoZin-2 fluorescence. B-score of Tl+ flux slope (higher = more flux/activation; lower = inhibition) at 10 µM. 190,000 tested, 2.2% active;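 active = thallium flux slope and its plate-corrected score both differing from the plate sample mean at a set confidence after two filtering rounds, in either direction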;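 note: slope of fluorescence scaled to starting intensity during 10 to 20 s after thallium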
Insulin prom up: insulin promoter activators in MIN6 cells, imaging, high-content screening, mouse beta cells; MIN6 insulin promoter-GFP reporter; hits give high values; z-score at 5 µM; 190,000 tested, 0.3% active;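 active = z-score above 3 at 5 µM with at least 500 cells counted in the well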
* = called active by the depositor; ? = inconclusive; . = no result given. An excerpt weighted towards active compounds, which were near 12% of everything screened.

SMILES | WT yeast gro inh | Lmaj promast | INS promoter inh | ROMK primary | Cl transport mod | Insulin prom up
CCn1cc(C(=O)N2CCn3c(nc4ccccc43)C2)c(=O)c2ccc(C)nc21 | 8 | -6 | . | . | -0.45 | -0.68
Cc1nc2c(-c3ccc(F)cc3)c(C)nn2c(C)c1CCC(=O)N1CCC(Cc2ccccc2)CC1 | 65* | -1 | . | . | -0.72 | 1.1
O=C(NC(=S)Nc1ccc(N2CCOCC2)cc1)c1ccc2c(c1)OCCO2 | 6 | 2 | 39 | -0.013 | 0.44 | -0.46
O=C1CSC(c2c(F)cccc2Cl)N1c1cccc(F)c1 (stereo not drawn) | 7 | 88* | -50 | . | 0.01 | .
O=C(Nc1nc(-c2ccccc2)cs1)c1cccc([N+](=O)[O-])c1C(=O)O | 20 | -6 | . | . | -1.8 | -0.22
CN(CCCNC(=O)c1cc2c(Cl)nc3ccccc3c2s1)Cc1ccccc1 | 38 | 93* | -94 | -2.7 | 0.72 | -0.93
COc1cc(C=O)ccc1OCCOCCOc1cc(C)ccc1Cl | 4 | 73* | 17 | . | . | -0.61
C=CCNC(=O)c1onc(CSc2ccc(OC)cc2)c1C(=O)O | 2 | -11 | -24 | . | 1.9 | -0.09
O=C(Nc1ccc([N+](=O)[O-])cc1)Nc1ccc(OC(F)F)c(Cl)c1 | 84* | 99* | 45 | 1.2 | 0.59 | ?
C/C(=N\Nc1cc(-c2ccccc2)nc(-c2ccccc2)n1)c1ccc(O)c(C)c1 | 92* | 13 | . | . | 0.06 | -1.1
CC1CCN(C(=O)CNC(=O)Cc2ccccc2)CC1 | -1 | -1 | . | 0.01 | -0.78 | 0.74
Cc1ccc(Nc2ncccc2C(=O)NCc2cccs2)c(C)c1 | 67* | 96* | -7 | . | -0.45 | .
CCOc1ccccc1NC(=O)COC(=O)CSc1ccc(Cl)cc1 | 12 | 57* | 8 | . | 0.5 | 0.04
Cc1cc(C)nc(NC2=NCCN2C(=S)Nc2c(C)cccc2C)n1 | 11 | 9 | . | -0.3 | -0.91 | -0.14
CN1C(=O)/C(=C/c2cccc(Cl)c2)Sc2ccc(C(=O)NCc3cccnc3)cc21 | 49 | 40 | -60 | 0.36 | -2.5 | -1.2
Cc1cc(C)n2c(SCC(C)C)nnc2n1 | -5 | 0 | 62 | . | -0.0056 | -0.24
Cc1ccc(C(=O)NC(=S)Nc2nc(-c3cccc([N+](=O)[O-])c3)cs2)c(Cl)c1 | -4 | 23 | 86* | . | 3 | -1.2
Cc1ccc(C(=O)n2nnc3ccccc32)cc1[N+](=O)[O-] | -5 | -5 | 40 | 0.81 | 0.64 | 2.9
CCOc1ccc(CNCCc2ccc(S(N)(=O)=O)cc2)cc1 | 1 | 20 | . | -0.52 | -0.89 | -0.24
O=C(c1cc2c(s1)CCCC2)N1CCN(c2ccccc2)CC1 | 30 | -10 | -20 | -0.094 | 0.91 | -0.16
Cc1cc(C)c(S(=O)(=O)N2CCOC2CNC(=O)C(=O)NCCc2c[nH]c3ccccc23)c(C)c1 (stereo not drawn) | 7 | 30 | -310 | 0.42 | -1.9 | -0.05
CCCC(=O)NC(=S)Nc1cccc(NC(=O)c2ccccc2)c1 | -11 | 46 | . | . | 0.28 | 0.37
O=C(COc1ccc(S(=O)(=O)NC2CCCCC2)cc1Cl)NCc1ccc2c(c1)OCO2 | 39 | 73* | -100 | -0.51 | . | -0.73
CC(C)C1Cc2c(sc(NC(=S)NC(=O)c3ccccc3)c2C#N)CO1 (stereo not drawn) | 10 | -5 | 26 | . | 1.1 | -0.2
CCOC(=O)/C(=N\Nc1ccccc1[N+](=O)[O-])c1csc(N)n1 | 14 | 52* | . | 0.00019 | -1 | -1.6
N#CCSc1nnc(-c2ccccc2)c(-c2ccccc2)n1 | 30 | 10 | 5 | -0.026 | . | -0.28
COc1cccc(NC(=S)/C(=C(\[O-])c2ccc(C)c([N+](=O)[O-])c2)[n+]2ccccc2)c1 | 7 | 15 | 77* | . | . | -0.14
O=C(CNC(=O)c1ccncc1)N/N=C/c1cc(Br)ccc1O | -9 | 98* | -11 | 0.19 | -0.018 | -0.23
CC12CC3CC(C)(C1)CC(C(=O)NC(=S)N1CCCCC1)(C3)C2 | 77* | 4 | 67 | -1.2 | 10* | -0.23
